We go through 108 compounds from ChEMBL document CHEMBL4513216, “Probing the Open Global Health Chemical Diversity Library for Multistage-Active Starting Points for Next-Generation Antimalarials” (ACS Infect Dis, 2020).

The whole screen tested about 69,000 compounds, of which about 8,600 (12%) showed an effect of 50% or more. What follows is part of a selection rich in strong results, with near analogues and random picks from the rest.

The test system of this test is Plasmodium berghei. The experiment in a line: Screen against P. berghei liver stage (PbLuc), transformed with Luciferase, at 10uM. Format: functional, HepG2. Particulars: tested at 10 uM.
As for `O=C(c1c(F)cccc1F)N1CCOCC1`, the INHIBITION is recorded as 30.45%.
Then `CCn1ccnc1CN1CCN(CC(O)CN2CCOCC2)CC1` (stereo not drawn), with 12.415%; and `CN(c1ccccc1)c1ccc(CC2CCCN(CCO)C2)nn1` (stereo not drawn), with 16.5%.
Then `N#Cc1cccnc1N1CCN(C(=O)c2cccs2)CC1`, with 9.16%; and `CNC(=O)CN1CCc2c(CNc3nccs3)n[nH]c2C1`, with -4.88%.
Then `CS(=O)(=O)N1CCC2(CC1)c1ccccc1[C@@H](N1CCSCC1)[C@@H]2O`, with 24.4%; and `NC1CCCN(Cc2cccc(C(F)(F)F)c2)C1=O` (stereo not drawn), with 57.2%.
Take `CC(NC(=O)Cc1ccccc1F)(C(N)=O)c1cccc(Cl)c1` (stereo not drawn): the INHIBITION was determined as 32%.
As for `CCn1ccnc1CN1CCN(c2ncnc3ccsc23)CC1`, the figure is -50.7%; as for `Cc1oc(C(=O)O)cc1S(=O)(=O)Nc1ccccc1F`, 34.7%; as for `Cc1nnc2n1CCN(Cc1csc(-c3ccsc3)n1)C2`, 14.4%.
Then `Cc1cnc(N2C[C@H]3C[C@H](C(=O)N4CCN(C)CC4)N(C)[C@H]3C2)nc1`, with -18.2%; and `CN1CCC(c2nnc3ccc(C(=O)N4CCCCC4)cn23)C1` (stereo not drawn), with 82.8%; and `CCc1noc(CN(CC(=O)N2CCCCC2)c2cccc(C)c2)n1`, with 18%.
With `O=C(NCCNc1ccc(C(F)(F)F)cn1)c1cc(Cl)ccc1F`, the INHIBITION amounted to 37.3%.
As for `Cc1nc2ccc(C(=O)N3CCN(CCO)[C@@H]4CS(=O)(=O)C[C@@H]43)cc2o1`, the figure is 22.3%; as for `COCC1c2c(cnn2C)CCN1C(=O)c1cccn1C` (stereo not drawn), 46.6%; as for `Cc1ccc(OCCCNC(=O)NC(C)c2nncn2C)cc1` (stereo not drawn), 38.7%.
As for `Cc1nc(-c2ccco2)ccc1C(=O)NCCN1CCN(C)CC1`, the figure is 23.5%; as for `CN(CC(=O)NCC(F)(F)F)C(=O)c1ccc(=O)[nH]c1`, -10.8%.
As for `O=C1CNc2ncnc(Nc3cnn(Cc4ccccc4F)c3)c2N1`, the figure is 33.5%.
Take `CC(C)(C)c1cnc(CN2CCC(NC(=O)Nc3ccccc3)CC2)o1`: the INHIBITION is given as 39.4%.
For `CNC(=O)CS(=O)(=O)C1CCN(S(=O)(=O)c2cccc(Cl)c2C)CC1`, the INHIBITION turned out to be 80%.
As for `COc1c(C(=O)NCC(C)C)nnn1Cc1ccccc1`, the figure is 53.2%; as for `Cc1cc2n(n1)CC(CNCc1ccc(-n3cccn3)cc1)CN2` (stereo not drawn), 6.35%; as for `CC(Cn1ccnc1)NC(=O)Cc1ccc2c(c1)OCCO2` (stereo not drawn), -21.8%.
As for `Cc1nnc([C@H]2C[C@H]3OCC[C@H]3N(S(=O)(=O)C3CC3)C2)o1`, the figure is 26%; as for `Cc1nc(C(C)NC(=O)c2cn(CCC3CCCCC3)nn2)n[nH]1` (stereo not drawn), 5.75%; as for `Cc1c(C)n(Cc2ccccn2)c2nc3c(c(N)c12)CCCCCC3`, 49.7%.
Then `COc1ccc(C(=O)N2CCCC2c2cnn(C)c2)cn1` (stereo not drawn), with -11.9%; and `NCCC(=O)Nc1ccc(-c2ccccc2)cc1`, with 14.5%; and `Cc1cn2c(=O)c(-c3ccnc(N[C@@H]4CCOC4)n3)cnc2s1`, with 17.4%.
With `CCn1cc(N)c(-c2nnc3n2CCC3)n1`, the INHIBITION came out at 24.8%.
Then `Cc1nn(CC(C)C)c(N(C)C)c1CNCCCNS(C)(=O)=O`, with 42.1%.
As for `CCc1nc(CSC2CCCN(c3cnn(C)c3)C2=O)cs1` (stereo not drawn), the figure is 29%; as for `CN(C)c1ncc(C2Nc3cc(Cl)ccc3C3=NCCCN32)cn1` (stereo not drawn), 48.4%.
Consider `CCc1ccc(C(=O)N2CCCN(Cc3nccn3CC)CC2)s1`, for which the INHIBITION came to 8.47%.
For the compound `c1ccc(CCCC2CN(Cc3ncc[nH]3)CCO2)cc1` (stereo not drawn), the INHIBITION was 28.5%.
Then `COc1ccc(OC2CCN(C(=O)c3cnc(C)s3)CC2)cc1`, with 30.8%; and `CCCn1c(C)c(CC(=O)NC(C)(C)CO)c2c1CC(C)(C)CC2=O`, with 4.25%.
Then `CCOCCN1CCN(CCc2ccc3c(c2)CCO3)CC1`, with 67.6%; and `O=C(NCc1cccs1)[C@H]1CO[C@H]2CCN(C3CCCC3)C[C@H]2C1`, with 17.7%; and `COCCn1ccc2ccc(C(=O)N3CCN(C(C)=O)CC3)cc21`, with 10.5%.
Then `CCCN(C)C(=O)c1ccc2c(c1)[nH]c(=O)n2CCOCC`, with 3.47%.
On to `CCS(=O)(=O)c1ccc(CNc2c(Cl)cccc2C#N)cc1`, for which the INHIBITION turned out to be 74.9%.
Then `c1cnc(N2CCOCC3(CN(Cc4ccsc4)CCO3)C2)nc1` (stereo not drawn), with -47.5%; and `CN(C)c1nc(N)nc(CN2CCCC2c2ccsc2)n1` (stereo not drawn), with 25.5%; and `Cn1ccc2c(NC(=O)Cn3ncc4c(c3=O)CCCC4)cccc21`, with 74.1%.
As for `NC(=O)CCSCc1cc(Br)cc2cccnc12`, the figure is -57.1%; as for `CCC(CC)C(=O)NS(=O)(=O)c1ccc(C#N)cc1C(F)(F)F`, 11.9%; as for `NC(=O)C(Cc1ccccc1)NS(=O)(=O)Cc1ccccc1Cl` (stereo not drawn), 9.75%.
As for `Cc1csc(CNC(=O)N(C)Cc2ccc([S+](C)[O-])cc2)n1` (stereo not drawn), the figure is 20.6%; as for `Cc1ncc2c(n1)CN(c1ncnc3[nH]ccc13)CC2`, 17.8%.
As to `O=C1CO[C@@H]2CN(Cc3cccs3)C[C@H]2N1Cc1ccncc1`, the INHIBITION was found to be 14.2%.
As for `O=C(C1CCOC1)N1CCC2(CC1)COC2` (stereo not drawn), the figure is 19.8%; as for `Cn1nc2c(cc1=O)CN(Cc1coc(-c3cccc(F)c3)n1)CC2`, 9.54%; as for `O=C(NCC1CCS(=O)(=O)C1)N1CCN(c2cnccn2)CC1` (stereo not drawn), 50.3%.
With `Cc1cccc(N(C)Cc2cc(=O)n3oc(C)cc3n2)c1`, the INHIBITION amounted to 43.5%.
Regarding `CCCNC(=O)c1ncn2c1CN(CC(C)C)S(=O)(=O)c1ccccc1-2`, the INHIBITION came out at 57.9%.
Then `CC(C)CN(C)Cc1nc2c(cnn2C)c(=O)[nH]1`, with -14.935%.
Then `CC(C)Cc1nc(OCC(N)=O)c(C#N)c2c1CCCC2`, with 51%.
As for `Fc1ccccc1Oc1nccnc1C1CCCN(C2CCOCC2)C1` (stereo not drawn), the figure is -3.02%.
For the compound `Cc1nn2c(NC(=O)CSc3nccn3C)csc2nc1=O`, the INHIBITION turned out to be 50.8%.
Then `CC(C)C(=O)NC(Cc1cc(N(C)C)nc(C2CC2)n1)c1ccccc1` (stereo not drawn), with 45.9%; and `CCn1ncc(Nc2[nH]cnc3nc(C)nc2-3)c1C`, with 9%.
Then `Cc1nc(C(=O)N(C)CC(=O)N(C)C)nn1-c1ccccc1C(C)C`, with -15.5%.
As for `O=C(Cc1nc(-c2ccncc2)n[nH]1)NCCCN1CCOCC1`, the figure is 66.3%; as for `CN(C)c1nccc(C2CN(S(C)(=O)=O)C2)n1`, 20.2%.
Turning to `O=C(c1ccc(S(=O)(=O)N2CCSCC2)cc1)N1CCCCCC1`, the INHIBITION was 24.2%.
For `Cc1[nH]/c(=N\C(=O)c2csc(NC3CC3)n2)sc1C`, the INHIBITION is on record as 77.9%.
As for `CCCn1c(C)c(CC(=O)N(C)CCO)c2c1CC(C)(C)CC2=O`, the figure is 48.1%; as for `COc1nc(C)c(C(=O)N2CCC(C(O)Cc3ccccc3)CC2)s1` (stereo not drawn), 18.5%.
As for `CCn1cc(CNCCNc2ncc(Cl)cc2Cl)cn1`, the figure is 15.7%.
As for `O=C(CCNCc1cccc(O)c1)N1CCc2sccc2C1`, the figure is 81.2%; as for `O=C(O)c1cncc(Cc2cccc(F)c2)c1`, -19.7%.
For `CN(C)c1cc(C(=O)Nc2cccnc2N2CCSCC2)ccn1`, the INHIBITION came to 2.97%.
Take `Cn1cc(NC(=O)Cc2cccs2)c(=O)n(C)c1=O`: the INHIBITION is reported as -7.16%.
As for `COCC1CN(Cc2ccc(C)o2)Cc2cn(C)nc21` (stereo not drawn), the figure is 29.7%.
Then `Cc1[nH]ncc1CCCNC(=O)Nc1ccc2c(c1)OC1(CCCC1)O2`, with 70.3%; and `COCCCn1ccc(NS(=O)(=O)c2cc(F)c(C)cc2F)n1`, with 23.1%.
As for `O=C(N[C@@H]1CCC[C@@H](N2CCOCC2)[C@@H]1O)c1cnn2cccnc12`, the figure is -32.2%.
In the case of `Cc1ncsc1CN(C)Cc1cc2c(cc1OC(F)F)OCO2`, the INHIBITION is recorded as 34.9%.
As to `Cc1ccc(C(=O)N2C[C@@H]3CCCO[C@@H]3[C@H](N3CCCC3)C2)cn1`, the INHIBITION was 30.5%.
Take `CCn1ncc(S(=O)(=O)N[C@@H]2CC[C@@H](n3ccnc3)[C@@H]2O)c1C`: the INHIBITION was 4.65%.
As to `O=C(Cc1ccccc1F)NCCN1CCOCC1`, the INHIBITION is reported as 68.4%.
As for `O=C(CCc1cccs1)N1CCCC(N2CCNC2=O)C1` (stereo not drawn), the figure is 11.6%; as for `Cc1cccc(NC2CCN(C(=O)Nc3cc(F)ccc3F)CC2)n1`, -7.35%.
As for `Cn1cc(CN2CC[C@H](O)[C@@H]2Cc2ccccc2)cn1`, the figure is 17.1%.
Then `Cc1cncc(C(=O)N2CCN(c3cnn(C)c(=O)c3)CC2)c1`, with -5.52%.
As to `Cc1nc(CN2C(=O)C[C@H]3[C@H]2CCN3CC2CCOC2)cs1` (stereo partly drawn), the INHIBITION is listed as 56.6%.
As for `C=C(C)COc1ccc(C(CC(=O)OC)c2oc(C)cc(=O)c2O)cc1` (stereo not drawn), the figure is -24.7%.
As for `COc1ccc(CC(=O)N2CCCCC2Cn2cccn2)cc1OC` (stereo not drawn), the figure is 0.79%.
For `COc1cc(CN(C)C(=O)Cc2c(C)nn(C)c2C)ccc1OC(F)F`, the INHIBITION is reported as 93.4%.
With `c1csc(CN2Cc3nc(CN4CCCC4)oc3C2)c1`, the INHIBITION is 33.5%.
Then `O=C(c1cocn1)N1CCC[C@]2(C[C@@H](OCC3CC3)CO2)C1`, with -2.72%; and `COc1ccc(NS(=O)(=O)C=c2[nH]c(=O)n3cccc3c2=O)cc1Cl`, with 86.4%.
Then `COc1ccccc1N1CCN(C(=O)c2ccnc(N(C)C)c2)CC1`, with 77.15%; and `O=C(NC1CCN(c2ncccn2)CC1)c1cccc(-n2ccnc2)c1`, with -2.94%; and `O=C(c1c[nH]cn1)N1CCCn2c(CN3CCCCC3)nnc2C1`, with -56.3%.
Then `CCc1nnc(CN2CCC(C3CCCCCN3C(C)=O)CC2)o1` (stereo not drawn), with 40.6%; and `N#Cc1cc(NC(=O)c2ccccc2)ccc1N1CCC(O)CC1`, with -4.86%.
In the case of `Cc1cc(CN2CCC3(CC2)C(=O)NCCN3CC2CC2)oc1C`, the INHIBITION is given as 42.7%.
Then `Cc1cncc(NC(=O)c2ccc(CN3CC[C@H](O)C3)cc2)c1`, with 87.5%; and `Fc1ccc(CNCCn2cccn2)c(Cl)c1`, with 64.1%; and `CC(C)c1ccc(OCCC(=O)N2CCC(C(N)=O)CC2)cc1`, with 32.2%.
Then `CCn1cc(CN2C[C@@H]3CC[C@H]2CN(C(=O)C2CCC2)C3)cn1`, with 4.15%.
As for `COc1ccc(S(=O)(=O)N2CCN(C)c3ncccc3C2)cc1`, the figure is 42.1%; as for `Cc1ccc(N2CC[C@H]3O[C@H](C(=O)NCc4ccco4)CC[C@H]32)nn1`, 31.1%.
